Assay results reported in PubChem BioAssay.
Activity calls are given as the source filed them.

Columns and labels:
[1] = system: Plasmodium falciparum Sir2 (PF13_0152, Sir2A); assay: Plasmodium falciparum Sir2A binding compounds – biochemical, small-molecule microarray, 635 nm fluorescence, primary screen (AID 1098); details: fluorescence 635 nm, higher = more signal;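 note: score merges spot fluorescence intensity with its signal-to-noise ratio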
[2] = probe aDKK1 binding to arrayed compounds – biochemical, biotinylated probe, 635/667 nm fluorescence, primary screen (AID 1099); details: small-molecule microarray, higher = more signal;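 note: score merges 667nm spot fluorescence with signal to noise across triplicate slides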
[3] = probe aCHRDL2 binding to arrayed compounds – biochemical, biotinylated probe, 635/667 nm fluorescence, primary screen (AID 1100); details: small-molecule microarray, higher = more signal
[4] = change in splice reporter luminescence, either direction, cell-based, HEK293, spliceosome inhibition project, primary screen (AID 1101); details: HEK293 splicing luciferase reporter, 24 h, higher = more signal, called active from +8 up or from −8 down;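 note: HEK293 cells carrying a splicing-competent luciferase reporter gene; test concentration not given here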
[5] = biological target: Fibroblast growth factor 10 (Homo sapiens) (UniProt O15520); assay: compounds binding fibroblast growth factor 10 – biochemical, small-molecule microarray, 635 nm fluorescence, primary screen (AID 1102); details: FGF10 binding, fluorescence 635 nm, higher = more signal
Chain of Fibroblast growth factor 10 (Homo sapiens) (O15520 whole entry, looked up): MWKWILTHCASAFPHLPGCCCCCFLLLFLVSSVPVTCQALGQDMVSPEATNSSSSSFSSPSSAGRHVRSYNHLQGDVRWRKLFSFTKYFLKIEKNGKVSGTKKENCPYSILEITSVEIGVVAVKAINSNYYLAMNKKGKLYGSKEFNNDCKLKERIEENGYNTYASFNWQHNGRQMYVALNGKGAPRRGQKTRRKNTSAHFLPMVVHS

[6] = system: glycogen synthase kinase-3 (GSK3A per assay name; protocol says GSK3B); assay: compounds binding glycogen synthase kinase-3 – biochemical, small-molecule microarray, 635 nm fluorescence, GSK3A, primary screen (AID 1103); details: fluorescence 635 nm, higher = more signal; note: the record names both GSK3A and GSK3B
[7] = biological target: Epidermal growth factor receptor (Homo sapiens) (UniProt P00533); assay: compounds binding epidermal growth factor receptor – biochemical, small-molecule microarray, 635 nm fluorescence, primary screen (AID 1104); details: EGFR binding, higher = more signal;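 note: score merges 667 nm emission intensity with spot signal to noise over triplicate slides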
Chain of Epidermal growth factor receptor (Homo sapiens) (P00533 whole entry, looked up): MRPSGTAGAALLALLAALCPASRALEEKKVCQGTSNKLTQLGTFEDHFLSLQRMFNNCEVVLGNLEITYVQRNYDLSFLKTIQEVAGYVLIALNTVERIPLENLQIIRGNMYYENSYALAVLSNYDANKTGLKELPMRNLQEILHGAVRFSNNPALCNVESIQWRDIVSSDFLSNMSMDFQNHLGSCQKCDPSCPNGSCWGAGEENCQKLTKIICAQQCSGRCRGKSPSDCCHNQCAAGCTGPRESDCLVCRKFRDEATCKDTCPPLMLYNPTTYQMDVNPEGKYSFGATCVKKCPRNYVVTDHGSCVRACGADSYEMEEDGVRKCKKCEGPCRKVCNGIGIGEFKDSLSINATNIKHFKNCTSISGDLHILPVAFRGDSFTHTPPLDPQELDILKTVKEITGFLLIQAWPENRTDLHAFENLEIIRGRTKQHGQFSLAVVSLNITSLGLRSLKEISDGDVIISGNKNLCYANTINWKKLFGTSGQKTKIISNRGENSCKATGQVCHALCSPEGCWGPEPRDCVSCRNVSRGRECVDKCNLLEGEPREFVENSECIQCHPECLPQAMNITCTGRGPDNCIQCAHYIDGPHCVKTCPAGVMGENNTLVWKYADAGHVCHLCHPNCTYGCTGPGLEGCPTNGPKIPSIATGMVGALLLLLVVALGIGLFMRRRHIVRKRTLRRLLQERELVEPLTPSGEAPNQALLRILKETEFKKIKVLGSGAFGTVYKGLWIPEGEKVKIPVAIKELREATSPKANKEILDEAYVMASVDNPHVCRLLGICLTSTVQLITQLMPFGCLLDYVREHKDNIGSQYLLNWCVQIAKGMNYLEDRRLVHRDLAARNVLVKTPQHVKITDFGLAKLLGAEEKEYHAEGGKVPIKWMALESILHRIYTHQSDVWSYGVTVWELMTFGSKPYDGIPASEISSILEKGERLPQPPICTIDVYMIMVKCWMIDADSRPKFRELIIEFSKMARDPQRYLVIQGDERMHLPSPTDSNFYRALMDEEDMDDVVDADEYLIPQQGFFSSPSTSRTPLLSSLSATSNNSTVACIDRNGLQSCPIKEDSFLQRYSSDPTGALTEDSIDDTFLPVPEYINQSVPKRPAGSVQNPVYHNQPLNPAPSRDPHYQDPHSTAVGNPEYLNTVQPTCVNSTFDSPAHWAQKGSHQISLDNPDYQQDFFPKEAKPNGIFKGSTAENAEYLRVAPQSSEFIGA

[8] = biological target: Follistatin-related protein 3 (Homo sapiens) (UniProt O95633); assay: compounds binding follistatin-related protein 3 – biochemical, small-molecule microarray, 635 nm fluorescence, primary screen (AID 1105); details: FSTL3 binding, higher = more signal;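 note: score merges emission near 667 nm and signal to noise per printed spot across three slides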
Chain of Follistatin-related protein 3 (Homo sapiens) (O95633 whole entry, looked up): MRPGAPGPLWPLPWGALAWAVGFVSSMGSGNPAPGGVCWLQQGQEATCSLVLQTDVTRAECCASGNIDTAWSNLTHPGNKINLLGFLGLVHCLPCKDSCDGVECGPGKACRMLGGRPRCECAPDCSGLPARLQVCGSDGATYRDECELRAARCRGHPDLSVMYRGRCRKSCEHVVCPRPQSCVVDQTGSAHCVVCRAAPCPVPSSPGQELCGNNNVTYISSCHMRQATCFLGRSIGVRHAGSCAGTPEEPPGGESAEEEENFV

[9] = biological target: Dickkopf-related protein 1 (Homo sapiens) (UniProt O94907); assay: small molecules binding DKK1 protein – biochemical, small-molecule microarray, 635 nm fluorescence scan, primary screen (AID 1106); details: higher = more signal;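 note: score merges emission near 667 nm with signal to noise over three replicate slides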
Chain of Dickkopf-related protein 1 (Homo sapiens) (O94907 whole entry, looked up): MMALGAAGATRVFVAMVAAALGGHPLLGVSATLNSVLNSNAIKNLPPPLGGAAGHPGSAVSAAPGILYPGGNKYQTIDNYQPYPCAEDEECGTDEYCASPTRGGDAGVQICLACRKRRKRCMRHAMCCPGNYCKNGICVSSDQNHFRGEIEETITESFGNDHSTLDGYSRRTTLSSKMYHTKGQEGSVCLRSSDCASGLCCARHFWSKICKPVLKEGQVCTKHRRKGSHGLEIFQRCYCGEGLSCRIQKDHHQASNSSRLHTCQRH

[10] = system: Inhibin beta A chain (activin A); assay: small molecules binding activin A – biochemical, small-molecule microarray, 635 nm fluorescence scan, primary screen (AID 1107); details: INHBA, higher = more signal;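 note: mouse activin A protein probed at 4.33 µg/mL on printed slides; score merges bound-protein fluorescence near 667 nm with spot signal-to-noise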
[11] = system: Human papillomavirus type 1a protein E7 (residues 44-93); assay: small molecules binding HPV E7 44-93 – biochemical, small-molecule microarray, residues 44-93, 635 nm fluorescence, primary screen (AID 1108); details: fluorescence 635 nm, higher = more signal;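 note: E7 fragment applied at 1 µg/mL in TBST for 1 h at 4 C; score combines spot fluorescence with its signal to noise ratio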
[12] = hepatitis C replication reporter changes, two-sided – Huh7 cells, luciferase reporter, HCV replication inhibitor project, primary screen (AID 1109); details: Huh7 HCV replicon luciferase reporter, 48 h; higher = more signal;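 note: huh7 hepatoma cells harbouring a luciferase neomycin HCV replicon reporter; luciferase luminescence as measure of HCV replicon replication; test concentration not given here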
[13] = biological target: Left-right determination factor 2 (Homo sapiens) (UniProt O00292); assay: small molecules binding LEFTY2 protein – biochemical, small-molecule microarray, 635 nm fluorescence scan, primary screen (AID 1110); details: higher = more signal
Chain of Left-right determination factor 2 (Homo sapiens) (O00292 whole entry, looked up): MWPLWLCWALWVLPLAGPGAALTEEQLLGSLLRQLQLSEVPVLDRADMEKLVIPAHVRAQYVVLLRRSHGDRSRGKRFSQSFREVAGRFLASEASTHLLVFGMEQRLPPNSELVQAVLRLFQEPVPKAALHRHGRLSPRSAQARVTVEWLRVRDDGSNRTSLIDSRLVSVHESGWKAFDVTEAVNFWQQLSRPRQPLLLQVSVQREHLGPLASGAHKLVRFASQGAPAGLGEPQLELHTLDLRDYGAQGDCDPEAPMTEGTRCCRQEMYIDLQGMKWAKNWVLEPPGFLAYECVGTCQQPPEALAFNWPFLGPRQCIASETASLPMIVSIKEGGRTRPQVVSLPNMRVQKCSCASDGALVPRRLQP

[14] = biological target: Calmodulin-1 (Homo sapiens) (UniProt P0DP23); assay: small molecules binding calmodulin-1 with EGTA – biochemical, small-molecule microarray, Cy5-labelled CALM1, profiling panel (AID 1111); details: Cy5-CALM1 binding fluorescence, higher = more signal;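 note: labelled calmodulin applied in Tris saline Tween buffer holding calcium plus EGTA and DTT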
[15] = biological target: Calmodulin-1 (Homo sapiens) (UniProt P0DP23); assay: small molecules binding Ca-loaded calmodulin-1 – biochemical, small-molecule microarray, Cy5-labelled CALM1, plus calcium, artefact control for SMM control-protein annotation, profiling panel (AID 1112); details: Cy5-CALM1 binding fluorescence, higher = more signal;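 note: score merges spot fluorescence with signal to noise from triplicate slides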
[16] = probe aWnt5a binding to arrayed compounds – biochemical, biotinylated probe, 635/667 nm fluorescence, primary screen (AID 1113); details: small-molecule microarray, higher = more signal;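 note: score merges 667 nm fluorescence intensity with signal-to-noise per printed feature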
[17] = probe aShh binding to arrayed compounds – biochemical, biotinylated probe, 635/667 nm fluorescence, primary screen (AID 1114); details: small-molecule microarray, higher = more signal;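 note: probe is biotin-labelled aShh protein from a stem cell growth factor screen; measures binding of labelled protein to compounds printed on the slide; score merges feature fluorescence at 667 nm with signal-to-noise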
[18] = probe aNog binding to arrayed compounds – biochemical, biotinylated probe, 635/667 nm fluorescence, primary screen (AID 1115); details: small-molecule microarray, higher = more signal;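 note: probe is biotinylated aNog protein used at 0.15 µg/mL for 1 h at 4 C; z-score combines 667 nm fluorescence of each spot with its signal to noise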
[19] = biological target: Torsin-1A-interacting protein 1 (Homo sapiens) (UniProt Q5JTV8); assay: compound microarray binding of lysate hLAP1 – cell lysate, small-molecule microarray, COS7 lysate, 635/667 nm fluorescence, primary screen (AID 1116); details: 635 nm fluorescence, higher = more signal
Chain of Torsin-1A-interacting protein 1 (Homo sapiens) (Q5JTV8 whole entry, looked up): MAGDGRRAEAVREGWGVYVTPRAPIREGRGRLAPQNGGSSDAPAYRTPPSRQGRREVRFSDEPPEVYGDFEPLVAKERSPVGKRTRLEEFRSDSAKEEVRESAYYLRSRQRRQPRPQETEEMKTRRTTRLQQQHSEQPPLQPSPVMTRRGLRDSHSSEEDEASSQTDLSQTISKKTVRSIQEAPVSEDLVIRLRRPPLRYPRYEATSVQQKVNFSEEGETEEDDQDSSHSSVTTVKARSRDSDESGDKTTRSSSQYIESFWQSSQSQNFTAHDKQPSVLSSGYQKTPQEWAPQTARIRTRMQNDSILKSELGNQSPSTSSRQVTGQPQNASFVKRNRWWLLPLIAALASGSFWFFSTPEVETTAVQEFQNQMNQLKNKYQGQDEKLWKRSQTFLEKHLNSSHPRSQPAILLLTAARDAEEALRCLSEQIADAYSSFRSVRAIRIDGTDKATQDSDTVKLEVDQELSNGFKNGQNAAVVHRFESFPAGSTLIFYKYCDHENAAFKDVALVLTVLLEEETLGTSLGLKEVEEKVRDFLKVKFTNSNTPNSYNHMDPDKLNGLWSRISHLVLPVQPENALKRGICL

[20] = biological target: Alpha-bungarotoxin (Bungarus multicinctus) (UniProt P60615); assay: compounds binding labelled alpha-BTX control protein – biochemical, small-molecule microarray, Alexa647 label, 635/667 nm fluorescence, artefact control for SMM control protein annotation, profiling panel (AID 1117); details: alpha-BTX-A647 binding fluorescence, higher = more signal
Chain of Alpha-bungarotoxin (Bungarus multicinctus) (P60615 whole entry, looked up): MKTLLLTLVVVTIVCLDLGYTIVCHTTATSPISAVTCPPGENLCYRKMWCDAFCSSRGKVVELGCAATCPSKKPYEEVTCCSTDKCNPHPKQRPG

SMILES | composite z-score [1] | composite z-score [2] | composite z-score [3] | z-score [4] | composite z-score [5] | composite z-score [6] | composite z-score [7] | composite z-score [8] | composite z-score [9] | composite z-score [10] | composite z-score [11] | z-score [12] | composite z-score [13] | composite z-score [14] | composite z-score [15] | composite z-score [16] | composite z-score [17] | composite z-score [18] | composite z-score [19] | composite z-score [20]
CC(C)C[C@@H]1NC(=O)CNC(=O)[C@@]23C(=O)N[C@@H](Cc4ccccc4)C2[C@H](C)[C@@]2(C)O[C@H]2C3/C=C/C/C=C\CNC1=O (stereo not given in full) | 0.15 | -0.212 | -0.445 | 0.426 (inactive) | 0.569 | 1.15 | 0.366 | 1.04 | 0.568 | 1.25 | 1.39 | -0.275 | 0.6 | -0.263 | -0.825 | -0.147 | -0.388 | -0.177 | 0.625 | 0.985
COc1cc2c(cc1OC)CN(C(=O)[C@@H]1[C@H]3C(=O)O[C@H](c4ccccc4)[C@H](c4ccccc4)N3[C@H](c3ccc(O)cc3)[C@@]13C(=O)Nc1ccc(C#CCCO)cc13)CC2 | 0.552 | -0.0984 | 0.562 | -0.117 (inactive) | 1.19 | 0.422 | -0.0629 | 0.547 | 0.755 | 0.924 | 1.12 | -1.09 | 0.686 | 0.758 | -0.224 | -0.0538 | -0.11 | -0.102 | 0.678 | 0.319
CC(C)C(=C=CC[C@@H](O)c1cccc(OCCO)c1)C[C@@H](O)c1ccccn1 | 0.862 | -0.261 | -0.315 | 0.111 (inactive) | 0.285 | -0.366 | -0.604 | 0.0146 | 0.0852 | 0.139 | 0.0406 | -0.658 | -0.315 | -0.303 | -0.207 | -0.152 | -0.154 | -0.104 | 1.63 | -0.142
C=CCNC(=O)[C@@H]1[C@H]2C(=O)O[C@H](c3ccccc3)[C@H](c3ccccc3)N2[C@H](c2ccc(OCCO)cc2)[C@@]12C(=O)N(C(=O)OCCOC)c1ccc(C#CCCO)cc12 | 1.12 | -0.0139 | 0.171 | -1.53 (inactive) | 0.637 | 1.28 | 0.635 | 1.24 | 0.646 | 0.63 | 1.33 | -0.459 | 0.909 | 0.88 | -0.381 | 0.0229 | -0.0769 | -0.519 | 0.262 | 1.35
[N-]=[N+]=Nc1ccccc1[C@@H]1OC(c2ccc(OCCCO)cc2)=N[C@]1(Cc1ccccc1)C(=O)NCc1ccccc1 | 1.57 | 1.24 | 1.37 | 0.459 (inactive) | 1.02 | 1.06 | 0.0762 | 0.395 | 0.0944 | 0.604 | 0.656 | -2.53 | -0.0068 | 2.46 | 1.33 | 0.166 | 0.628 | 1.95 | 2.27 | 2.92
